Screens: PubChem, National Center for Advancing Translational Sciences (NCATS)
SW480 rereplic: inducers of DNA re-replication in SW480 colon cancer cells; 1.8% of 340,000 active; Potency, µM (titrated, usually from 46.1 µM), for the others: top-dose re-replication activation, usual class: activators; SW480 DNA re-replication, Hoechst DNA content imaging, 48 h; note: % of control where 0% means no effect; nearly all actives have a fitted effect of over 55% in size
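Treated cells incubate 48 hr (37 C, 5% CO2), are stained 40 min with Hoechst, and nuclear fluorescence is enumerated; a rise in nuclei with high DNA signal marks re-replication.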
MCF10A rerep: induces DNA re-replication in MCF 10a normal breast cells. MCF 10A DNA re-replication, Hoechst nuclear intensity, 48 h. Potency, µM (top dose mostly 46.1 µM), for inactives: top-dose activity, positive = re-replication, actives largely listed as activators. 2.9% of 350,000 active. AID 624296; note: % of control where 0% means no effect; nearly all actives have a fitted effect of over 50% in size
KB-3-1 cytotox: kills parental KB-3-1 adenocarcinoma cells; AID 1347075; KB-3-1 viability, CellTiter-Glo ATP luminescence, 72 h; Potency, µM (series often up to 46.1 µM), most hits filed as cytotoxic; 1.4% of 400,000 active; note: % is set by controls: 0 for no effect and ±100 for the full control effect; nearly all actives have a fitted effect of over 60% in size
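Here the drug-naive KB-3-1 line serves as comparator for MDR sub-line selectivity; cells received compound titrations, 72 h at 37 °C, then CellTiter-Glo readout.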
KB-V1 MDR tox: KB-V1 MDR subline cytotoxicity. KB-V1 MDR cells viability, CellTiter-Glo, 72 h. Potency, µM (doses to about 46.1 µM), usual class: cytotoxic. 3.4% of 400,000 active. AID 1347076; note: % is set by controls: 0 for no effect and ±100 for the full control effect; nearly all actives have a fitted effect of over 60% in size
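Luminescent ATP read-out (CellTiter-Glo, 10 min) measures survival of drug-selected KB-V1 MDR cells after 72 h, 37 degrees C compound exposure. Medium: phenol-red-free DMEM, 10% FBS. Values from fitted concentration-response curves.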
HT1080-NT tox: kills 2HG-producing HT-1080-NT fibrosarcoma cells. HT-1080-NT fibrosarcoma viability, CellTiter-Glo ATP luminescence, 48 h. Potency, µM (highest dose often 46.1 µM), without a hit: at the highest dose activity, negative = less viability, most hits filed as cytotoxic. 1.6% of 360,000 active. AID 686970;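 note: NT is the 2HG producing partner of a matched IDH1 knockdown line; 0% = DMSO-treated cells and -100% = media-only wells without cells; nearly all actives have a fitted effect of over 55% in size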
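Read-out is CellTiter-Glo luminescence after 10 minutes at room temperature, following 48 hours' compound treatment of HT-1080-NT cells (750 cells/well, RPMI, 5% FBS, 37 degrees C).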
HT1080 IDH1KD tx: toxicity to HT-1080 IDH1 knockdown cells (counter line) | HT-1080 IDH1 knockdown viability, ATP luminescence, 48 h | Potency, µM (series often up to 46.1 µM), inactives show top-dose activity, negative = toxicity, usual class: cytotoxic | 2% of 360,000 active;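 note: 0% = DMSO wells and -100% = cell-free medium wells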
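% activity derives from luminescence (CellTiter-Glo), normalised to DMSO and no-cell wells. HT-1080-IDH1KD cells, 750/well, had 48 h compound exposure at 37 °C.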
* hit, by the source's call; i = inactive; ? = inconclusive; . = no result shown; ! = not confirmed by another sample; [ ] = dose if it differs, or a comment. An excerpt weighted towards active compounds, which were near 7.9% of everything screened. Calls come from the whole dose curve; as a rule, active = well fitted curve in the direction sought with a large enough effect; inconclusive = small, poorly fitted or top-dose-only effect, or another doubt; inactive = no such curve, though single readings can be large; an effect the other way counts as inactive or inconclusive. Potency is the fitted concentration of half-maximal effect.

SMILES	SW480 rereplic	MCF10A rerep	KB-3-1 cytotox	KB-V1 MDR tox	HT1080-NT tox	HT1080 IDH1KD tx
Fc1ccccc1N1CCN(Cc2ccc3c(c2)OCO3)CC1	-14%	9%	i	i	12%	4%
CC(=O)O[C@H]1CC[C@H]2[C@@H]3CCC4=CC(=O)CCC4=C3C=C[C@]12C	1%	10%	.	.	.	.
Cc1nn(-c2ccccc2)c2c1C(c1ccc3c(c1)OCO3)SCC(=O)N2 (stereo unspecified)	24%	15µM*	i	?	14%	-2%
COC(=O)C1=Nc2ccccc2/C1=C\c1c(O)n(-c2ccc(Br)cc2)c(=O)[nH]c1=O	-3%	?	i	i	?	?
C[C@H](CO)N1C[C@H](C)[C@H](CN(C)C(=O)Oc2ccccc2)OCc2cnnn2CCCC1=O	.	.	i	?	7%	7%
CCC(C)C1NC(=O)C(NC(=O)C(CC(C)C)N(C)C(=O)C2CCCN2C(=O)C(C)O)C(C)OC(=O)C(Cc2ccc(OC)cc2)N(C)C(=O)C2CCCN2C(=O)C(CC(C)C)NC(=O)[C@H](C)C(=O)[C@H](C(C)C)OC(=O)CC1O (stereo partly specified)	?	?	0.16µM*	8.2µM*	0.23µM*	0.013µM*
Cc1ccc(C2CC3CCC(C2)N3Cc2ccccc2F)cc1 (stereo unspecified)	?	?	?	?	?	15µM*
O=C1C(Cl)=CC(=Nc2ccc(O)cc2)C=C1Cl	-38%	?	?	i	-9%[9.24 µM]	-1%
Cc1cnn(C2CCN(C)CC2)c1N	-5%	10%	i	i	10%	5%
CCC1Nc2ncnc(N3CCN(c4ccccn4)CC3)c2N(Cc2ccc(Br)cc2)C1=O (stereo unspecified)	?	-23%	?	i	-19%	-20%
CCCC(C)C1(CC)C(=O)NC(=Nc2ccc(OC)cc2)NC1=O (stereo unspecified)	-1%	7%	i	i	3%	5%
CC(=O)C1CCC2(O)C3CCC4=CC(=O)CCC4(C)C3CCC12C (stereo unspecified)	-3%	-2%	i	?	11%	1%
COc1cccc(OC)c1C1=NCC(=O)Nc2c1oc1ccc(Br)cc21	0.65µM*	?	i	?	?	2.9µM*
COc1ccc(-c2ccc(OC)c(OC)c2OC)cc1	3.7µM*	4.6µM*	?	?	?	?
COc1cc(C=C2C(=O)NC(=O)NC2=O)ccc1O	-2%	5%	i	i	8%	10%
COc1cc2c3cc1Oc1cc(ccc1O)C[C@@H]1c4c(cc(OC)c(O)c4Oc4ccc(cc4)C[C@H]3N(C)CC2)CCN1C	10µM*	18µM*!	i	?	11%	8%
O=C(CN1CCCCC1)c1ccc2c(c1)OCO2	-6%	?	i	i	5%	1%
O=C(c1ccc(CNS(=O)(=O)c2ccc(Br)cc2)cc1)N1CCC2(CC1)OCCO2	0.58µM*!	?	i	i	0%	-1%
CC(C)NC(=O)c1ccc(N2CC3CC(C2)c2cccc(=O)n2C3)c([N+](=O)[O-])c1 (stereo unspecified)	0%	1%	i	i	-3%	-3%
CC(=O)O/C(=C1\CC2C3CC=C4CC(OC(C)=O)CCC4(C)C3CCC2(C)C1=O)C(F)(F)F (stereo unspecified)	-2%	?	?	10µM*	1%	-6%
Cc1c2ccncc2c(C)c2c1[nH]c1ccccc12	7.3µM*	5.8µM*	?	9.2µM*	10µM*	3.7µM*
O=C1C2C3CCC(O3)C2C(=O)N1c1cccc(F)c1 (stereo unspecified)	?	8%	i	i	25%	1%
CN(CC=CCN(C)P(=S)(N1CC1)N1CC1)P(=S)(N1CC1)N1CC1	?	13µM*	i	i	-1%	-11%
COc1ccc(-c2coc3c(C(=O)Nc4cc(OC)c(OC)c(OC)c4)cccc23)c(C)c1	.	.	?	13µM*	?	?
COc1ccc2cc1Oc1ccc(cc1)C[C@H]1c3cc(c(OC)cc3CCN1C)Oc1c(OC)c(OC)cc3c1[C@H](C2)N(C)CC3	?	?	?	16µM*!	5.8µM*	15µM*
SMILES	SW480 rereplic	MCF10A rerep	KB-3-1 cytotox	KB-V1 MDR tox	HT1080-NT tox	HT1080 IDH1KD tx
Cc1cc(N2CCOCC2)nc2ccc(NC(=O)CCC(=O)N3CCC4(CC3)OCCO4)cc12	-14%	-8%	i	?	-1%	-1%
O=[N+]([O-])c1ccc(N2CCCC2)cc1N/N=C1\CN2CCC1CC2	23µM*	1%	i	21µM*	14%	23%
CC(C(=O)c1c[nH]c2ccccc12)N1CCSCC1 (stereo unspecified)	-3%[9.22 µM]	-5%	i	i	-11%	-4%
CCN(CC)C1=NC(=[N+](CC)CC)c2ccccc21	?	?	10µM*	i	?	13µM*
O=C(c1ccc(CS(=O)(=O)c2ccccc2)o1)N1CCC2(CC1)OCCO2	-3%	4%	i	13µM*	12%	1%
CCc1ccc(N2C(=O)NC(=O)/C(=C\C=C\c3ccco3)C2=O)cc1	18µM*	23µM*	?	?	0%	-12%
CCCCn1c(N)c(C(=O)NCCN2CCOCC2)c2nc3ccccc3nc21	18µM*	21µM*	i	i	?	?
O=Cc1cn(Cc2ccc([N+](=O)[O-])cc2)c2ccccc12	?	18µM*	6.5µM*	?	-22%	-23%
CCCCOC(=O)c1ccccc1N	?	15%	i	i	-19%	-2%
COC(=O)C1=C(c2cc3ccccc3s2)C[C@@H]2CC[C@H]1N2C(=O)N1CCOCC1	?	?	?	i	9.2µM*	8.2µM*
CN1C(=O)C(=Cc2cc([N+](=O)[O-])ccc2N2CCCCC2)C(=O)N(C)C1=O	3%	9%	i	i	4%	4%
CCC(=O)O[C@H]1CC[C@H]2[C@@H]3CCC4=CC(=O)CC[C@]4(C)[C@H]3CC[C@]12C	-81%	?	i	?	.	.
CN1CCC(N(C)c2nc(-c3ccccc3)nc3ccccc23)CC1	2%	-6%	i	i	16µM*	-2%[9.24 µM]
COc1cc(C(=O)Nc2ccc(Br)cc2C(=O)c2ccccc2Cl)cc(OC)c1OC	-5%	10%	i	?	1%	-8%
CCn1c(O)c(C(=O)CC2NCCc3ccccc32)c(=O)n(CC)c1=S (stereo unspecified)	2%	21µM*	i	i	-1%	-18%
